The list is not random: actives were taken first. Their share in the collection is about 14%.
Shiga inhibitor: A qHTS for Small Molecule Inhibitors of Shiga Toxin; Vero cells, Shiga toxin protein synthesis inhibition reporter; inhibition, % at 38.7 µM; actives 9.2% (n = 290,000); in the data active means inhibition mostly above about 28%, no sharp cut-off; inactive means mostly below about 43%; further: 0% is about no effect
Giardia FBPA inh-1: qHTS Assay for Inhibitors of Fructose-1,6-bisphosphate Aldolase from Giardia Lamblia. purified Giardia FBPA. A8B2U2. Potency, µM (highest dose often 59.6 µM), for the others: at the highest dose activity, negative = inhibition, hits mostly inhibitors. actives 0.71% (n = 290,000); further: potency means the concentration at half of the fitted maximal effect; on the % scale 0 is the no-effect control and ±100 the full control effect; nearly all actives have a fitted effect of over 55% in size
Target sequence (A8B2U2 whole entry, looked up): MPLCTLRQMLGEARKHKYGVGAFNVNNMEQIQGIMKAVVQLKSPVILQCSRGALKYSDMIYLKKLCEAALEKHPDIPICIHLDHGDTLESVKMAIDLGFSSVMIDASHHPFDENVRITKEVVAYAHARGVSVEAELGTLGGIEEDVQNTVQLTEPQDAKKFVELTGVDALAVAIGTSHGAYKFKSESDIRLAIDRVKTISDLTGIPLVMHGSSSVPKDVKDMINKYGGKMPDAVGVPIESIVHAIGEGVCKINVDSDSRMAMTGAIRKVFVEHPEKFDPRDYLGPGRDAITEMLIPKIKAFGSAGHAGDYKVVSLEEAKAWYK
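Giardia FBPA (40 nM reagent) was preincubated 10 min at RT with compound (up to 57.5 uM final), then substrate plus GAPDH/TPI/NAD/arsenate coupling system with diaphorase/resazurin was added; resorufin fluorescence (525/598 nm) was read after 20 min.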
NS1 function inh: qHTS Assay for Inhibitors of Influenza NS1 Protein Function; Potency, µM (series often up to 46.1 µM), for inactives: at the highest dose activity, positive = more growth; actives 0.4% (n = 270,000); AID 2326, 2010; calls by dose curve; further: potency means the concentration at half of the fitted maximal effect; actives are rising curves; nearly all actives have a fitted effect of over 50% in size
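Read-out: OD600 growth recovery of NS1-expressing budding yeast. Cells grown overnight at 30C in -URA glucose medium, washed, resuspended and diluted 1:100 in 2% galactose assay medium, pH 6.0. Same strain lacking NS1 served as positive control.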
Cycloheximide cs: Cycloheximide Counterscreen for Small Molecule Inhibitors of Shiga Toxin; cell reporter, cycloheximide protein synthesis inhibition counterscreen; max response, %; AID 2314, 2010; actives 12% (n = 300,000); in the data active means max response mostly above about 13%, no sharp cut-off; inactive means mostly below about 14%; further: read at 38.3 µM for the half of the compounds with a filed dose; 0% is about no effect
LmPK inh: qHTS Assay for Inhibitors of Leishmania Mexicana Pyruvate Kinase (LmPK); Q27686; purified LmPK, Kinase-Glo ATP luminescence, 1 h; Potency, µM (titrated, usually from 57.5 µM), inactives show at the top dose activity change, negative = inhibition, actives largely listed as inhibitors; actives 0.37% (n = 290,000); further: potency means the concentration at half of the fitted maximal effect; on the % scale 0 is the no-effect control and ±100 the full control effect
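ATP generated from ADP (0.1 mM) and PEP (0.5 mM) by 0.1 nM LmPK over 1 h at room temperature (pH 7.2 imidazole buffer) was detected by coupled luciferase luminescence. Values were normalized to uninhibited and no-enzyme wells.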
Giardia growth: qHTS Assay for Inhibitors of Fructose-1,6-bisphosphate Aldolase from Giardia Lamblia: Giardia lamblia growth inhibition; Potency, µM (highest dose often 57.5 µM), without a hit: at the top dose activity change, negative = inhibition, actives largely listed as inhibitors; actives 5% (n = 1,500); Giardia lamblia trophozoite growth inhibition; shares compounds with Giardia FBPA inh-1;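 further: potency means the concentration at half of the fitted maximal effect; trophozoites exposed to compound for 48 h at 37 °C; on the % scale 0 is the no-effect control and ±100 the full control effect; nearly all actives have a fitted effect of over 70% in size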
Mammalian tox: qHTS Assay for Inhibitors of Fructose-1,6-bisphosphate Aldolase from Giardia Lamblia: Mammalian cellular toxicity | shares compounds with Giardia FBPA inh-1 | mammalian cell viability counter-screen, qHTS | Potency, µM (highest dose often 57.5 µM), without a hit: at the highest dose viability change, negative = toxicity, usual class: inhibitors | actives 4% (n = 1,500) | AID 2786, 2010;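 further: Chinese hamster ovary cells used as mammalian cytotoxicity surrogate; viability measured as cellular ATP by luminescence; potency means the concentration at half of the fitted maximal effect; compound exposure lasted 48 h before reading; on the % scale 0 is the no-effect control and ±100 the full control effect; nearly all actives have a fitted effect of over 60% in size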
Giardia FBPA inh-2: qHTS Assay for Inhibitors of Fructose-1,6-bisphosphate Aldolase from Giardia Lamblia: Primary screen confirmation; AID 2787, 2010; purified Giardia aldolase enzyme activity, qHTS; shares compounds with Giardia FBPA inh-1; Potency, µM (series often up to 57.5 µM), inactives show at the top dose activity change, negative = inhibition, usual class: inhibitors; actives 5% (n = 1,500); further: potency means the concentration at half of the fitted maximal effect; on the % scale 0 is the no-effect control and ±100 the full control effect; nearly all actives have a fitted effect of over 45% in size
Rabbit aldolase: qHTS Assay for Inhibitors of Fructose-1,6-bisphosphate Aldolase from Giardia Lamblia: Rabbit FBPA Selectivity; actives 4% (n = 1,500); Potency, µM (titrated, usually from 57.5 µM), inactives show top-dose activity, negative = inhibition, actives largely listed as inhibitors; shares compounds with Giardia FBPA inh-1; Rabbit muscle FBPA enzyme inhibition, selectivity counter-screen; further: potency means the concentration at half of the fitted maximal effect; on the % scale 0 is the no-effect control and ±100 the full control effect; nearly all actives have a fitted effect of over 60% in size
GAPDH counter: qHTS Assay for Inhibitors of Fructose-1,6-bisphosphate Aldolase from Giardia Lamblia: Coupling assay counterscreen confirmation; shares compounds with Giardia FBPA inh-1; GAPDH coupling enzyme counterscreen, biochemical, qHTS; Potency, µM (highest dose often 57.5 µM), without a hit: at the highest dose activity change, negative = inhibition, actives largely listed as inhibitors; actives 6% (n = 1,500); AID 2795, 2010; further: potency means the concentration at half of the fitted maximal effect; on the % scale 0 is the no-effect control and ±100 the full control effect; nearly all actives have a fitted effect of over 55% in size
* = called active by the depositor; ? = inconclusive; / = not tested or not shown; [ ] = dose if it differs, or a comment. Unless noted, the call rests on the fitted dose curve; in most records, active means well fitted curve in the direction sought with a large enough effect; inconclusive means small, poorly fitted or top-dose-only effect, or another doubt; inactive means no such curve, though single readings can be large; an effect the other way counts as inactive or inconclusive.

SMILES	Shiga inhibitor	Giardia FBPA inh-1	NS1 function inh	Cycloheximide cs	LmPK inh	Giardia growth	Mammalian tox	Giardia FBPA inh-2	Rabbit aldolase	GAPDH counter
Cc1ccc(C(=O)C2CCN(S(=O)(=O)c3ccc(C(=O)O)cc3)CC2)cc1	-14.2	/	0.3%	-7.3	-0.7%	/	/	/	/	/
N#CCCn1c2ccccc2c2nc3ccccc3nc21	-7.1	-4.4%	-25.4%	-4.8	1.6%	/	/	/	/	/
O=C(Nc1ccccc1)Oc1ccc[nH]c1=O	15.9	1.41µM*	-3.0%	21.1*	-6.9%	12.7%[38.3 µM]	?	0.231µM*	0.73µM*	2.59µM*
Cc1ccc(C)c(/C=N/Nc2nc3ccccc3c(=O)n2O)c1	33.8*	15.8µM*	5.6%	22.2*	3.2%	?	-6.1%	-19.5%	-10.8%	-14.5%
Cc1nc(SCC(=O)Nc2cc(C(N)=O)cc(C(N)=O)c2)c2c(C)c(C)sc2n1	6.2	4.4%	-5.9%	-2.6	0.7%	/	/	/	/	/
CCCn1c(C)nc2c(NCCO)nc(C)nc21	/	-0.1%	/	/	/	/	/	/	/	/
CCOC(=O)c1c(N2CCN(c3ccccc3)CC2)cc(C)nc1C	-4.5	14.1µM*	-1.6%	-3.2	-7.0%	?	5.3%	0.9%	8.2%	-9.4%
Nn1cnnc1N/N=C/c1ccc(Cl)cc1Cl	16.0	-29.9%	-46.4%	11.6*	-4.5%	-9.9%[38.3 µM]	?	5.8µM*	8.19µM*	9.19µM*
COc1ccc(C(=C2C(=O)Nc3ccccc32)c2ccc(OC)cc2)cc1	-7.1	-29.3%	/	4.7	/	/	/	/	/	/
Cc1nn(-c2ccccc2)c(C)c1/C=N/n1cnnc1	-12.8	0.8%	/	-3.7	2.5%[11.5 µM]	/	/	/	/	/
Cn1c(=O)[nH]c(=O)c2c1nc(SCC(=O)O)n2Cc1ccccc1	-6.0	14.1µM*	18.0%	-5.0	1.7%	-25.9%	7.1%	4.6%	8.3%	8.9%
Cc1ncoc1C(=O)Nc1ncc([N+](=O)[O-])s1	10.4	17.7µM*	/	7.8	?	?	-17.5%	1.2%	1.7%	10.6%
COC(c1ccccc1Br)C(C)/C=C/CCO (centres undefined)	/	0.8%[12.9 µM]	/	/	/	/	/	/	/	/
Cc1ccc(C(=O)c2no[n+]([O-])c2C(=O)c2ccc(C)cc2)cc1	-2.5	15.8µM*	-65.1%	-2.2	1.8%	-5.4%	-2.1%	-6.6%	?	-27.1%
COc1ccc(OC)c(C2CC(=O)N3CN(c4ccc(C)c(Cl)c4)CSC3=C2C#N)c1 (centres undefined)	-4.2	5µM*	-3.0%	-4.7	7.7%	-7.3%[10.4 µM]	5.8%	?	?	-26.6%
COCCN1CCN(C(=O)c2ccc3nc(Cc4ccccc4F)oc3c2)CC1	15.4	/	0.8%	9.3	2.8%	/	/	/	/	/
CCN1CCN(CC(=O)Nc2ccc(OC(F)(F)F)cc2)CC1	-3.5	17.8µM*	7.4%	-4.5	-2.2%	83.4%	4.4%	2.6%	7.4%	-10.8%
CC(NS(=O)(=O)c1ccc2c(c1)oc(=O)n2C)c1ccccc1 (centres undefined)	-21.4	/	1.2%	-4.7	-5.0%	/	/	/	/	/

Source: PubChem
